Among the data in PubChem BioAssay (NCI) are growth values, retold here.

SMILES strings stand for the structures. This is part of a sample that, as a whole, favours compounds with a hit. Of some 83,000 tested, about 20% had one in any assay.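 Compound tested at a single concentration for 48 hours in 96-well plates; a percent growth value below 10 was scored as active.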 A number with no mark means an inactive call. Activity calls are given as the source filed them.

Test systems include T-47D breast; BT-549 breast; MDA-MB-435 melanoma; SW-620 colon; MCF7 breast; HCT-116 colon; HCC-2998 colon; KM12 colon.
What all share (test): NCI-60 one-dose screen, 48 h (100 = growth as untreated, 0 = no growth, -100 = all killed)
What all share (conditions): 10 µM unless noted

With `O=C(Cc1ccc(/C=C/C(=O)c2ncc[nH]2)cc1)Nc1ccc(Cl)cc1`, the growth in the assay with T-47D breast is 23.2%; in the assay on BT-549 breast, 29.3%; in the assay with MDA-MB-435 melanoma it was 23.8%; in the assay on SW-620 colon, -35.3% (active); in the assay with MCF7 breast, 13%; in the assay on HCT-116 colon, -47.5% (active). Besides, the values for the growth in the assay with HCC-2998 colon and in the assay with KM12 colon were 79.4% and -39% (active), respectively.

With `COc1ccccc1NC(=O)C1CC(c2ccc(F)cc2)=NO1` (configuration not stated), the growth in the assay on T-47D breast is 93.9%; in the assay with BT-549 breast, 112%; with MDA-MB-435 melanoma, 103%; in the assay on SW-620 colon it was 102%; in the assay with MCF7 breast it was 90.8%; in the assay with HCT-116 colon, 103%. Besides, the values for the growth in the assay on HCC-2998 colon and with KM12 colon were 90.1% and 101%, respectively.

`Nc1c(S(=O)(=O)O)cc2c3c(cccc13)C(=O)OC2=O`: the growth with T-47D breast is 96%; with BT-549 breast it was 104%; in the assay with MDA-MB-435 melanoma it was 102%; in the assay on SW-620 colon, 99.8%; in the assay with MCF7 breast, 94.8%; in the assay on HCT-116 colon, 98.6%. Moreover, the growth is 102% in the assay on HCC-2998 colon and 92.5% with KM12 colon.

In the case of `CCCCNC(=O)Oc1ccc(/C(=C(\C)c2ccccc2)c2ccc(OCCN3CCCCC3)cc2)cc1`, the growth is 31.6% in the assay on T-47D breast; 62% in the assay on BT-549 breast; 67.8% in the assay with MDA-MB-435 melanoma; 60.8% in the assay with SW-620 colon; 22.5% in the assay on MCF7 breast; 42.8% in the assay with HCT-116 colon. For the same molecule, the growth was 79% with HCC-2998 colon and 52.1% in the assay on KM12 colon.

Turning to `COc1cc2nc(-c3ccc(Cl)cc3)cc(OCCCN3CCC(O)CC3)c2cc1OC`, the growth was 44.3% in the assay on T-47D breast; 34.9% in the assay with BT-549 breast; -10.7% (active) in the assay on MDA-MB-435 melanoma; 51.2% in the assay on SW-620 colon; 48.9% in the assay on MCF7 breast; 17.9% in the assay with HCT-116 colon. Also, the growth with HCC-2998 colon was 69.9%; in the assay on KM12 colon it was 37.2%.

Consider `O=[N+]([O-])c1ccc(NC(=S)N/N=C/c2cc3ccccc3n3nnnc23)cc1`, for which the growth in the assay on T-47D breast was 46.5%; in the assay with BT-549 breast, 80.4%; in the assay with MDA-MB-435 melanoma, 82.4%; with SW-620 colon it was 24.4%; with MCF7 breast, 13.8%; with HCT-116 colon, 61.3%. Further, the figures for the growth in the assay with HCC-2998 colon and with KM12 colon were 54% and 66.9%, respectively.

Consider `N=C1C(c2nc3ccccc3s2)=C(O)CN1c1cc(Cl)cc(Cl)c1`, for which the growth is 97% with T-47D breast; 71.3% with BT-549 breast; 41.6% in the assay on MDA-MB-435 melanoma; 54.8% in the assay with SW-620 colon; 148% in the assay with MCF7 breast; 46.5% in the assay with HCT-116 colon. Also, the growth in the assay on HCC-2998 colon was 85.8%; in the assay on KM12 colon, 64.7%.

Regarding `O=C1c2ccc3c4c(ccc(c24)C(=O)N1CCCNCc1ccccc1Cl)C(=O)N(CCCNCc1ccccc1Cl)C3=O`, the growth with T-47D breast was -25.5% (active); in the assay with BT-549 breast it was -69% (active); in the assay on MDA-MB-435 melanoma it was -43.7% (active); in the assay on SW-620 colon it was -82.7% (active); in the assay on MCF7 breast, -78.2% (active); in the assay with HCT-116 colon, -6.85% (active). Also, the growth in the assay with HCC-2998 colon is -85.5% (active); with KM12 colon it was -72.5% (active).

For the molecule `N#Cc1c(-c2ccccc2)nc2c(c(-c3ccccc3)nn2-c2ccccc2)c1-c1ccc(O)cc1`, the growth in the assay on T-47D breast is 35.3%; in the assay on BT-549 breast it was 59.7%; with MDA-MB-435 melanoma, 51.5%; with SW-620 colon, 16.5%; in the assay with MCF7 breast, 14.8%; in the assay on HCT-116 colon, 34.8%. Further, the growth in the assay on HCC-2998 colon was 72%; with KM12 colon it was 47.1%.

`NC(=NCc1ccccc1)C(N=Nc1ccccc1)C(=O)NCc1ccccc1` (configuration not stated): the growth with T-47D breast was 84.6%; in the assay with BT-549 breast, 114%; in the assay on MDA-MB-435 melanoma, 81.4%; in the assay on SW-620 colon it was 61.5%; in the assay on MCF7 breast, 69.4%; in the assay with HCT-116 colon it was 15.8%. The growth with HCC-2998 colon is 74.7%; with KM12 colon it was 34.6%.

Consider `O=C(Cn1c[n+](CC(=O)c2ccc(-c3ccccc3)cc2)c2ccccc21)Nc1cccc2cccnc12`, for which the growth in the assay on T-47D breast was 10.8%; with BT-549 breast, -9.9% (active); in the assay with MDA-MB-435 melanoma, 7.5% (active); in the assay with SW-620 colon, 36.1%; with MCF7 breast, 12.6%; with HCT-116 colon, 11.9%. Further, the growth is 6.56% (active) in the assay on HCC-2998 colon and -31.5% (active) in the assay with KM12 colon.

On to `C/C(=N\NC(=O)CSc1nc2ccccc2c(=O)n1CCc1ccc(S(N)(=O)=O)cc1)c1ccccn1`, for which the growth in the assay with T-47D breast is 28.4%; in the assay on BT-549 breast it was 59.4%; in the assay on MDA-MB-435 melanoma, 33.4%; in the assay on SW-620 colon it was 32.1%; in the assay on MCF7 breast it was 34.5%; in the assay with HCT-116 colon, 24.5%. The growth in the assay on HCC-2998 colon is 39.3%; with KM12 colon it was 21.3%.

As to `O=C(c1nc2ccccc2[nH]1)C1C(c2ccc(Cl)cc2)C2CC3CCCC[C@H]3N2[C@@]12C(=O)Nc1cc(Cl)ccc12` (some centres not stated), the growth in the assay with T-47D breast is 24.8%; with BT-549 breast, 80.8%; with MDA-MB-435 melanoma, 24.8%; in the assay with SW-620 colon it was 33.2%; in the assay with MCF7 breast, 17.3%; in the assay on HCT-116 colon, 23.4%. The results for the growth in the assay with HCC-2998 colon and in the assay with KM12 colon were 52% and 45.8%, respectively.

`CNC(=O)c1cccc(Cn2nc(C)c(NC(=O)c3ccc(COc4ccc(C(F)(F)F)cc4C)cc3)c2C)n1`: the growth is 7.54% (active) in the assay on T-47D breast; 22.1% with BT-549 breast; 43.2% in the assay with MDA-MB-435 melanoma; 81.8% in the assay with SW-620 colon; 21.7% with MCF7 breast; 24.4% in the assay with HCT-116 colon. Besides, the growth is 61.7% with HCC-2998 colon and 65.4% in the assay on KM12 colon.
